Results taken from the supplement of paper PMC11732987, “Enantioselective OTUD7B fragment discovery through chemoproteomics screening and high-throughput optimisation” (Communications Chemistry, 2025).

How the values were obtained:
Assay in all cases: log2 ratio of Biotin-Ahx-Ub-VS probe labelling (fragment/DMSO); higher = less target engagement (more negative = stronger competition), active = hit call of the paper (q ≤ 0.05, log2 ratio ≤ -1)
Settings in all cases: compound concentration: 200 uM; treatment time: 3 h
USP19 = target: T1, USP19 (UniProt O94966)
T1 sequence (whole entry): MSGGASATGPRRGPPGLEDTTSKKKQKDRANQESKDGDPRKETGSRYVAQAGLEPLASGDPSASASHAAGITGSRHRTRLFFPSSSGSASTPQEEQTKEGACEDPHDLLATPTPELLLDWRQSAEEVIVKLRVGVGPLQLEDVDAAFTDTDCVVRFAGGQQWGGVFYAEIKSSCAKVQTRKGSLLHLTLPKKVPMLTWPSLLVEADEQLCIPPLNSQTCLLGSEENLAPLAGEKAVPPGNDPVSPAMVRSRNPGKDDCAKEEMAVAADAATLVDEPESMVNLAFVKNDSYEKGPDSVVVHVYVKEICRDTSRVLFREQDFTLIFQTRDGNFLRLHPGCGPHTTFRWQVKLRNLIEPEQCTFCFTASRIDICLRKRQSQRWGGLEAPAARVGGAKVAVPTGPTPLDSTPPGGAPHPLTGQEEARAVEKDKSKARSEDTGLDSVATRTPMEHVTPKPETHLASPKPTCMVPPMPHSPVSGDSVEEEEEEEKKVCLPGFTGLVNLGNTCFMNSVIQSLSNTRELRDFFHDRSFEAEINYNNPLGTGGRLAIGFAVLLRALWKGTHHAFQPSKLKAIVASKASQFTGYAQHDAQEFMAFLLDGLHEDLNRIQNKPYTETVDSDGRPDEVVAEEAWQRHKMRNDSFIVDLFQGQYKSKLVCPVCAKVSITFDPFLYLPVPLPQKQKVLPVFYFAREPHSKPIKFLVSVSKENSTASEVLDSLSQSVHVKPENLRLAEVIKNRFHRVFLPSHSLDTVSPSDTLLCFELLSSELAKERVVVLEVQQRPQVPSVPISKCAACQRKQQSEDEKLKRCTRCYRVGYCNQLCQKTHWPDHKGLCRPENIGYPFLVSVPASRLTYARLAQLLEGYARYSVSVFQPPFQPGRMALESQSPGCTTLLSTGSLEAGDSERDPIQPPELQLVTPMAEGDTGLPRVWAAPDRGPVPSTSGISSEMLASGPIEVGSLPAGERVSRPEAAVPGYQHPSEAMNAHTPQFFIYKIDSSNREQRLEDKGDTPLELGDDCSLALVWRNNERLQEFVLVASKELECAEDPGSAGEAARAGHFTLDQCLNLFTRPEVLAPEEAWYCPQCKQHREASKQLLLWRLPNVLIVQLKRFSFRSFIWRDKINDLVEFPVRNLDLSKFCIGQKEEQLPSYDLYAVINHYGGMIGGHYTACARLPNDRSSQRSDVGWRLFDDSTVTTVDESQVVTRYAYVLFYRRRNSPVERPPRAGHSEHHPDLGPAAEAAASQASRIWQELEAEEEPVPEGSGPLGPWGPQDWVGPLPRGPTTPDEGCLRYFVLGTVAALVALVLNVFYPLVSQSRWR
Method in brief: (§1)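 The table lists average log2 ratios of fragment over vehicle, from an unpaired t-test on global-median-normalised Spectronaut label-free quantities. Proteins with ≥2 unique peptides were used. Samples were HEK293T lysate (495 µg) treated in triplicate with fragment at 200 µM or vehicle for 3 h, then with Biotin-Ahx-Ub-VS (0.5 µM final) for 1 h, with labelled DUBs NeutrAvidin-enriched and run by diaPASEF LC-MS/MS.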

USP22 = target: T2, USP22 (UniProt Q9UPT9)
T2 sequence (whole entry): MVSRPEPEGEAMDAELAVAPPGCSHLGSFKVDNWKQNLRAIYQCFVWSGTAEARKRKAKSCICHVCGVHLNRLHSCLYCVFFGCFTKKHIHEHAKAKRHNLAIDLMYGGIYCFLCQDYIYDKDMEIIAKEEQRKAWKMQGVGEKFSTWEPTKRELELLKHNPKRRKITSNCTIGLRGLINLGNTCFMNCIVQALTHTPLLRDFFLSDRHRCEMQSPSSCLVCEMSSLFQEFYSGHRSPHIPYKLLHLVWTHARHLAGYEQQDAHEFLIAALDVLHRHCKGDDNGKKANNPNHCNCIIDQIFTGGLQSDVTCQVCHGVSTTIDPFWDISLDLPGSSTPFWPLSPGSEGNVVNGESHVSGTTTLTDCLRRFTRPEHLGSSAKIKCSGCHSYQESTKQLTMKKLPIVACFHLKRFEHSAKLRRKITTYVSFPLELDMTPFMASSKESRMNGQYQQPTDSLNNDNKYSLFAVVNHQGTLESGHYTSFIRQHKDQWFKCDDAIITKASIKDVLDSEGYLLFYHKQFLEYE
Method in brief: as §1

USP24 = USP24 (UniProt Q9UPU5)
Method in brief: as §1

USP25 = target: T3, USP25 (UniProt Q9UHP3)
T3 sequence (whole entry): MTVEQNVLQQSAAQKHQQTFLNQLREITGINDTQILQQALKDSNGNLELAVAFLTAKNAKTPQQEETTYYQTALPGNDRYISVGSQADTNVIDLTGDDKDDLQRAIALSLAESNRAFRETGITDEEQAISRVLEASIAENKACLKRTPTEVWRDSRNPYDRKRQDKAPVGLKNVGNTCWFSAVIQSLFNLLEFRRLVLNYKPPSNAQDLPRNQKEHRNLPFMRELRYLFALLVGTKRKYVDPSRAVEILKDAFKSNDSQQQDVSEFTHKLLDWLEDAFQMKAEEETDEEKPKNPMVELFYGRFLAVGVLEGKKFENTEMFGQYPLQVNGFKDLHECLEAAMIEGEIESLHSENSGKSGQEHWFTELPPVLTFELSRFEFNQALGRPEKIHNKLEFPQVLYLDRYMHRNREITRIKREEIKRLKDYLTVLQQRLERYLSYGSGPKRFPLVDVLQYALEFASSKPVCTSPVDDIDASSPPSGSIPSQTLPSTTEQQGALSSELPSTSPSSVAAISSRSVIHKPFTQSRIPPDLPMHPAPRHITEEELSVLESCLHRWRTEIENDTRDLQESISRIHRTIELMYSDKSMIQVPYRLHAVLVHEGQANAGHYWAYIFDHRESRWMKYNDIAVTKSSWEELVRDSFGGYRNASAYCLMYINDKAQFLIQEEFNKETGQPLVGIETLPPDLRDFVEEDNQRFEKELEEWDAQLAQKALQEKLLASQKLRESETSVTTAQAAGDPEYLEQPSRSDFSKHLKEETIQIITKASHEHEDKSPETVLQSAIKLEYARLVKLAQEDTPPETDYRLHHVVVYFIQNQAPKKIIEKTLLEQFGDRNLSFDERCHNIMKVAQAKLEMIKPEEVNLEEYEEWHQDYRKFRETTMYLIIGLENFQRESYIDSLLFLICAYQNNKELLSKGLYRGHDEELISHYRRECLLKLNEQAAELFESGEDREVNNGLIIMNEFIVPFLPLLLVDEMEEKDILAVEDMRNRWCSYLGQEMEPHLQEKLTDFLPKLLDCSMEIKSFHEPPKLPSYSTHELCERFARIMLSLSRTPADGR
Method in brief: as §1

USP28 = target: T4, USP28 (UniProt Q96RU2)
T4 sequence (whole entry): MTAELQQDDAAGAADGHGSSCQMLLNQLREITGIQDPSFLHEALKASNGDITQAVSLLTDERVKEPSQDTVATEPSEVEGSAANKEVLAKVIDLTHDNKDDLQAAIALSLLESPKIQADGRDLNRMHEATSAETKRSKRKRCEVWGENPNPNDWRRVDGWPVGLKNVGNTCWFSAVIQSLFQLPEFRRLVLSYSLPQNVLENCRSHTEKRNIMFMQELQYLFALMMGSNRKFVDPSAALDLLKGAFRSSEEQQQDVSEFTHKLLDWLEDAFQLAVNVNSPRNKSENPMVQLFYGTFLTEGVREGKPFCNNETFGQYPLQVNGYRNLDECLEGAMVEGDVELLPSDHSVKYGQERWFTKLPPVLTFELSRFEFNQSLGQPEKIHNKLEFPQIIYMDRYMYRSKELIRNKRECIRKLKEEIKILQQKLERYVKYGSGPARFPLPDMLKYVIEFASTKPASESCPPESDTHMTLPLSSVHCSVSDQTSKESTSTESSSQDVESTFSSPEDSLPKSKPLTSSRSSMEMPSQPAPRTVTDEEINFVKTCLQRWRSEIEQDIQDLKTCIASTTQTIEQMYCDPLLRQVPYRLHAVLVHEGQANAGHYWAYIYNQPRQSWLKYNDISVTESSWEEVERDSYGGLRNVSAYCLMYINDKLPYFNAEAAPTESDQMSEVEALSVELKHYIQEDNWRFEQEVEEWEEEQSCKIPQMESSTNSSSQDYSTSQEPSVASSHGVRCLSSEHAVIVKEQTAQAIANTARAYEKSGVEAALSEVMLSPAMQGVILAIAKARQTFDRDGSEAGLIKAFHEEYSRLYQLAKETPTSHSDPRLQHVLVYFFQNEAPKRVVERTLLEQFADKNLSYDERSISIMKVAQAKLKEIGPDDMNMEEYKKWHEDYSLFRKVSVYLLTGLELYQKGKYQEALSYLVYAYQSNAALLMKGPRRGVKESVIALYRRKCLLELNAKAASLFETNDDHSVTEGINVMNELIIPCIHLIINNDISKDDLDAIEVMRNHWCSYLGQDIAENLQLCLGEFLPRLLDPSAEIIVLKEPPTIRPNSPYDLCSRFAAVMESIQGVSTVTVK
Method in brief: as §1

Measured: log2 ratio of Biotin-Ahx-Ub-VS probe labelling

Chain of USP24 (Q9UPU5 whole entry): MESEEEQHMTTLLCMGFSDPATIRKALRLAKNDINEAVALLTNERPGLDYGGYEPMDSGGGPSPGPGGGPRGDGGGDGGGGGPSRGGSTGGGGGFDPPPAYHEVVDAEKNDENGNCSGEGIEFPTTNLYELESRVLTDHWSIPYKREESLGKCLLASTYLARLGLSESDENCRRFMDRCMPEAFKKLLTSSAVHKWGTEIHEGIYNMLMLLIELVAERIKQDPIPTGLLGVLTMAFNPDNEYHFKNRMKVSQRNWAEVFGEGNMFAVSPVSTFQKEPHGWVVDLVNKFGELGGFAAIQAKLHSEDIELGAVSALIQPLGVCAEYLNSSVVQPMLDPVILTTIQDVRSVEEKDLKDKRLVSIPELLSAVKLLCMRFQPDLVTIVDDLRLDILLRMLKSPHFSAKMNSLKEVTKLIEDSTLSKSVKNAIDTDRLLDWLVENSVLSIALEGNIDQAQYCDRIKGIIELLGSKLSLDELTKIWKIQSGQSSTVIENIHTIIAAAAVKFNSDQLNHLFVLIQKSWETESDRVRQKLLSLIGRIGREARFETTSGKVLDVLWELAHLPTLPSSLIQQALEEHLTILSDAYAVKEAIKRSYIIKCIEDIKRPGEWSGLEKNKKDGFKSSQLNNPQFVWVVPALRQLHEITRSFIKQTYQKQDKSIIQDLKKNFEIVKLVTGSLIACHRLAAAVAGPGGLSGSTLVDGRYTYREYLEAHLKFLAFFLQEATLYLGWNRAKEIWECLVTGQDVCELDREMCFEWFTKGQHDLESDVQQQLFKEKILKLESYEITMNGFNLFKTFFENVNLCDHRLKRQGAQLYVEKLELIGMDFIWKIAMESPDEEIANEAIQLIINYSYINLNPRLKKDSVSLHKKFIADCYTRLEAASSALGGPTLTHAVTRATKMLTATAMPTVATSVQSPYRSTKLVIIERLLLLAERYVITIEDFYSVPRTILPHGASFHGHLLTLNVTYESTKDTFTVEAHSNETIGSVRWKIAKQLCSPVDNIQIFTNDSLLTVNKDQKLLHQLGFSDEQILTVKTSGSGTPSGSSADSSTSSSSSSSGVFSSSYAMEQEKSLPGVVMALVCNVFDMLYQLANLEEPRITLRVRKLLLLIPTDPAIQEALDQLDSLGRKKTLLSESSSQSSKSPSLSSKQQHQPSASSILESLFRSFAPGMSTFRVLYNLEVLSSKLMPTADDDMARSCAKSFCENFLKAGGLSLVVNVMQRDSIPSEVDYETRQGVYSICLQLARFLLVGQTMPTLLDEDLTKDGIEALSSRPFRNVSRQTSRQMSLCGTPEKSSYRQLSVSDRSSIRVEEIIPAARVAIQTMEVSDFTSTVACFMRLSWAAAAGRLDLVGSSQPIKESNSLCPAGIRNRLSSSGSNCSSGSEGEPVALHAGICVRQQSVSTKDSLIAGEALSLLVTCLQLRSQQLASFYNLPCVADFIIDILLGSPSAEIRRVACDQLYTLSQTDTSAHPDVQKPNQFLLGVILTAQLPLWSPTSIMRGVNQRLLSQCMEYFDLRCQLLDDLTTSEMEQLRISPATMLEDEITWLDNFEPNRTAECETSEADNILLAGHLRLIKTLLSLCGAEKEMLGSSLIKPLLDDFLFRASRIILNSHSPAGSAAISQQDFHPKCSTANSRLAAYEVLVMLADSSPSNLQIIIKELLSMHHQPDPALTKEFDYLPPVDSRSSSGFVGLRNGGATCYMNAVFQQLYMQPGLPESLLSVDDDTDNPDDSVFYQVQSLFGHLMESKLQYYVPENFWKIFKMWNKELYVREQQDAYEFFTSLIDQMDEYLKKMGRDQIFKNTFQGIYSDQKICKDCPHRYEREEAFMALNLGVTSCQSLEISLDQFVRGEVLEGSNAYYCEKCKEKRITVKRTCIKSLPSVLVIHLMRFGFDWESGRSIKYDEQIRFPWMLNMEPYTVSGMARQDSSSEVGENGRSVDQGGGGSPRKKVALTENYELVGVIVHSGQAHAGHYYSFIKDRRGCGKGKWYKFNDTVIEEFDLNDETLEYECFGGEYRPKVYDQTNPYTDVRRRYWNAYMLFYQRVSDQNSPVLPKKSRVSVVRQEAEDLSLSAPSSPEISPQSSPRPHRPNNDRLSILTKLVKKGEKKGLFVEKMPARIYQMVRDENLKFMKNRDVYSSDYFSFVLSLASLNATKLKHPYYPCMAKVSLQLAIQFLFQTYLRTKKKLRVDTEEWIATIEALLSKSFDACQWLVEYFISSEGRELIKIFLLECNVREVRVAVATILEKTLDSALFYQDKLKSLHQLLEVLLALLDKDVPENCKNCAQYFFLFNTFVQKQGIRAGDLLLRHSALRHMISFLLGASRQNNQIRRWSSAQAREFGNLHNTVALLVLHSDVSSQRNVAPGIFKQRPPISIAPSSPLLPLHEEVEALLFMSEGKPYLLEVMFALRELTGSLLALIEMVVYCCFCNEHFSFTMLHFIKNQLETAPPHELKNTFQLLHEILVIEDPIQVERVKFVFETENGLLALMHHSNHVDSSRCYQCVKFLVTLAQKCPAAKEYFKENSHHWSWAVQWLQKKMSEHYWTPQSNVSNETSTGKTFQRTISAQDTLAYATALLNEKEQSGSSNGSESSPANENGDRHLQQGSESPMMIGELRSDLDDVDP

NC(=O)C1CCCN(C(=O)CCl)C1 (stereo not given)
inactive: USP19 -0.249 | USP22 0.245 | USP24 -0.257 | USP25 -0.119 | USP28 -0.348
